What was measured:
Format in all cases: functional
[1] = target: Solute carrier family 2, facilitated glucose transporter member 1 (Homo sapiens) (UniProt P11166); test: ST_JUDE_LEISH: Cytotoxicity at 2uM final concentration against transgenic Leishmania Mexicana promastigotes LmGLUT1 that are glucose transport deficient and complemented with the human glucose transporter GLUT1. Activity is measured by DNA content using SYBR green in vitro
[2] = target: Hexose transporter 1 (Plasmodium falciparum) (UniProt O97467); test: ST_JUDE_LEISH: Cytotoxicity at 2uM final concentration against transgenic Leishmania Mexicana promastigotes LmPfHT that are glucose transport deficient and complemented with the Plasmodium falciparum hexose transporter. Activity is measured by DNA content using SYBR green in vitro
[3] = target: Glucose transporter (Leishmania mexicana) (UniProt O61059); test: ST_JUDE_LEISH: Cytotoxicity at 2uM final concentration against transgenic Leishmania Mexicana promastigotes LmGT2 that are glucose transport deficient and complemented with the L. Mexicana glucose transporter 2. Activity is measured by DNA content using SYBR green in vitro

Chain of Solute carrier family 2, facilitated glucose transporter member 1 (Homo sapiens) (P11166 whole entry): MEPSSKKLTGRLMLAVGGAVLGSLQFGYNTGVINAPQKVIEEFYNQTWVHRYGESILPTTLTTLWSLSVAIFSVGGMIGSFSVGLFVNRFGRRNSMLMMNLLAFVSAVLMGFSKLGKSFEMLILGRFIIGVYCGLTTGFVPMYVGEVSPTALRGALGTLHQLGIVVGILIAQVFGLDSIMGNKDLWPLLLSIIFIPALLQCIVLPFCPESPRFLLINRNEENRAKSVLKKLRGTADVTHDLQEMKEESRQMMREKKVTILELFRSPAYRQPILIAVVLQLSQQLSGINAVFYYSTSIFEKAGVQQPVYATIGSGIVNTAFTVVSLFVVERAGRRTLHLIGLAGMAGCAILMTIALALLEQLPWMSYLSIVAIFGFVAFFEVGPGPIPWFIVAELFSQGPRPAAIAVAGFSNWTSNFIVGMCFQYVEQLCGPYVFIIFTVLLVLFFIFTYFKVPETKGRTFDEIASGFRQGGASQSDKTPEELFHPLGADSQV

SMILES	inhibition [1] [%]	inhibition [2] [%]	inhibition [3] [%]
CC(NC(C)c1cccc(Cl)c1)C(=O)Nc1cc(C(F)(F)F)ccc1N1CCOCC1 (centres undefined)	0.88	0.48	-9.9
Cc1ccc(O)cc1Nc1ccnc2cc(-c3csc(CN(C)CCN(C)C)n3)ccc12	-0.07	-0.87	0.38
Cc1onc(-c2c(F)cccc2Cl)c1C(=O)Nc1ccccc1I	2.35	2.24	2.12
O=S1(=O)NC2(CCN(CCc3ccc(Cl)cc3)CC2)Nc2cc(F)cc(F)c21	7.66	8.79	7.55
CC(CCc1ccccc1)NCC(O)c1ccc2c3c(cccc13)S(=O)(=O)N2C (centres undefined)	5.47	5.04	4.71
CC1CN(Cc2ccc(-c3ccc(-c4nc5cc(F)ccc5[nH]4)cc3)cc2)CC(C)O1 (centres undefined)	6	6.63	3.77
CCCCN1C(=N)NC(c2ccccc2)(c2ccccc2)C1=O	5.12	3.94	3.58
CN1CCN(c2ccc(CNc3ccc4ncc(-c5cccc(OC(F)(F)F)c5)n4n3)cc2)CC1	-2.82	-3.7	-2.5
CN(C)CCNC(=O)N1CCCN(c2ncnc3cc(-c4ccc(Cl)cc4)sc23)CC1	-0.35	-1.89	0.1
c1cc2[nH]c(CCCCCc3nc4cc(C5=N[C@@H]6CCCC[C@@H]6N5)ccc4[nH]3)nc2cc1C1=N[C@@H]2CCCC[C@@H]2N1	3.32	2.96	1.81
NCCCCNc1cc(-c2ccnc(Nc3cccc(Cl)c3)n2)ccn1	60.5	71.8	76.5
CC(C)c1ccc(NC(=O)c2ccc(C(=O)NC3CCN(CC4CCCCC4)CC3)cc2)cc1	0.94	-0.49	0.52
CCOC(=O)c1nc(-c2ccc(-c3ccccc3)cc2)[nH]c1N	3.98	2.89	2.52
COc1ccc(CCN(C)CCOc2ccc(NC(=O)COc3ccc4sc5ccccc5c(=O)c4c3)cc2)cc1OC	3.46	4.33	1.11
FC(F)(F)c1ccc2[nH]ccc(=NN=Cc3cccnc3)c2c1	1.46	1.75	5.22
CC(C)Cn1ccc2c3c(N)nc(N)nc3ccc21	27.1	47.5	17
Cc1noc(C)c1-c1ccc2c(Nc3ccc(C(F)(F)F)cc3)c(C(N)=O)cnc2c1	3.49	3.21	-3.02
N#Cc1ccc2c(c1)CCN(CCC1CCC(NC(=O)/C=C/c3cc(Br)cs3)CC1)CC2 (centres undefined)	5.26	2.93	-0.56
Cn1c(=N)n(CC(=O)N2CCc3ccc(Cl)cc3C2Cc2ccc(Cl)c(Cl)c2)c2ccccc21 (centres undefined)	0.36	1.29	5.67
O=C(/C=C/c1ccc(Cl)c(Cl)c1)NCCCCCN1CCCC(CNC(=O)/C=C/c2ccccc2)C1 (centres undefined)	-0.59	-0.44	-0.59
CCCC(CNCc1cccc(SC(F)(F)F)c1)CNc1cc(=O)c2ccccc2[nH]1 (centres undefined)	-0.14	1.41	3.17
C=CCNc1cc(-c2ccccn2)nc(-c2ccccn2)n1	31.9	9.08	6.05
CC(Cc1ccc(CNC(=O)c2ccc(CC(C)NCCc3cccc(Cl)c3)cc2)cc1)NCCc1cccc(Cl)c1 (centres undefined)	1.09	8.32	2.1
CN(c1ccc2c(c1)nc(Nc1cc(C(C)(C)C)on1)n2C)c1ccnc(Nc2ccc(CS(C)(=O)=O)cc2)n1	-1.02	0.41	-1.74
CCOc1ccccc1CNc1nccc(NCc2ccccc2OC)n1	2.53	4.16	2.05

SMILES	inhibition [1] [%]	inhibition [2] [%]	inhibition [3] [%]
CC1(C)N=C(N)N=C(Nc2ccc(Cl)cc2)N1	14.5	14.3	11.4
COc1ccc(C2CC(c3cccs3)=NN2C(=O)CNc2ccccc2F)cc1OC (centres undefined)	2.69	1.72	2.76
O=C(NCCN1CCOCC1)c1ccc(-c2ccc(CNCCCc3ccccc3)cc2)nc1	-1.5	-3	-0.47
COCCn1ccc2c3c(N)nc(N)nc3ccc21	0.38	3.61	2.26
CC(=O)Nc1ccc(OCCCCN(Cc2ccccc2C(F)(F)F)c2ccc(C#N)c(C(F)(F)F)c2)cc1	1.93	6.69	7.15
COc1nc2c(CCN3CCC(NCc4ccc5c(c4)NCCO5)CC3)c(Cl)cnc2cc1F	14.1	9.24	2.35
Cn1cnc(CCNC(=O)c2ccc(-c3cccc(-c4nc5cc(F)ccc5[nH]4)c3)cc2)c1	2.97	1.64	0.52
Cc1c(C)n(C2CCCC2)c2ncnc(OC3CCN(CC(=O)NCC4CC4)CC3)c12	7.05	5.47	2.01
O=C1O[C@H](c2ccccc2)[C@H](c2ccccc2)N(C(=O)OCc2ccccc2)[C@H]1Cc1ccccc1C1CCCC1	1.05	2.14	1.27
COc1ccc(-c2cc3ncn(CC(=O)N4CCN(c5cccc(OC)c5)CC4)c(=O)c3s2)cc1	2.19	3.48	2.45
Cn1cnnc1Sc1ccc(CN2CCOc3ccc(C4=CCCCC4)cc3C2)o1	0.65	1.97	1
CN(C)CCNC(=O)c1csc(Nc2ccc(Cl)c(Cl)c2)n1	0.89	1.38	2.28
CN1CCN(c2ccnc3cc4ccccc4cc23)CC1	-3.09	-3.08	-0.9
Cc1ccc(Cn2nc(N3CCNCC3)ccc2=O)cc1NC(=O)Nc1ccc(-c2ccccc2)cc1	1.5	2.27	-1.04
Cc1ccc(-c2nc3ccccc3o2)cc1NCc1cc(Cc2ccccc2)ccc1O	-0.71	-0.23	-0.6
CCOc1ccc2c(=NN=Cc3cccc(OC)c3)cc(C)[nH]c2c1	-0.74	-0.19	-0.12
Cc1cccc(-n2c(=O)c3c4c(sc3n3c(SCCC(C)C)nnc23)CCCC4)c1	0.75	1.59	-0.43
CON(C)C(=O)[C@@H](CCCCNC(=O)OCc1ccccc1)NC(=O)OC(C)(C)C	-0.81	-1.84	-1.83
CN1CCN(CC2(Nc3nccc(NCc4ccc(Cl)cc4Cl)n3)CCCCC2)CC1	6.66	7.74	6.18
CCOC(=O)C(C)(C)Oc1ccc(C(=C2CC(C)(C)CC(C)(C)C2)c2ccc(O)cc2)cc1	4.11	2.31	3.56
c1csc(-c2ccc3c(c2)CC(NCc2c[nH]c4cnccc24)C3)c1 (centres undefined)	4.86	5.34	5.84
Fc1cccc(COc2ccc(Nc3ncnc4sc(C#CCNC5CCC5)cc34)cc2Cl)c1	6.7	5.05	2.46
COc1cc2nc(Nc3ccc4c(cnn4Cc4ccccc4)c3)nc(Nc3ccc4c(cnn4Cc4ccccc4)c3)c2cc1OC	2.6	2.44	0.51
CCC(ON1C(N)=NC(N)=NC1(C)C)c1ccccc1 (centres undefined)	-1.61	-0.45	-3.19
c1ccc(CCNCc2ccc(-c3ccc(CNc4ccc5ncccc5c4)cc3)cc2)cc1	9.9	1.61	2.13

SMILES	inhibition [1] [%]	inhibition [2] [%]	inhibition [3] [%]
COc1cc2nc(Cl)nc(Nc3ccncc3)c2cc1OC	0.52	-0.73	-1.27
CN(C)CCOc1ccc(-c2cc(-c3ccncc3)c(-c3ccc(Cl)c(O)c3)[nH]2)cc1	1.45	1.71	1.4
CC(C)(C)NCc1cc(Nc2ccnc3cc(Cl)ccc23)ccc1F	7.77	8.36	9.71
Cc1cc(Nc2cc(Cl)cc(Cl)c2)nc(N)n1	9.89	10.2	6.94
N#Cc1cccc(Nc2cc(C(F)(F)F)nc(Nc3ccccc3)n2)c1	15.4	11.3	6.45
Cc1ccc2nc3c(cc(C(=O)NCc4ccccc4)c(=N)n3CCCn3ccnc3)c(=O)n2c1	10.5	12.5	12.2
c1ccc(C(c2cccs2)N2CCN(Cc3ccc(OCCCN4CCCCC4)cc3)CC2)cc1 (centres undefined)	7.65	6.22	5.51
CNC(=O)c1ccccc1Nc1nc(Nc2ccc(CCN3CCN(C)CC3)cc2)ncc1Cl	74.6	74.2	56
Fc1ccc(C=NN=c2cc[nH]c3ccccc23)cc1	11.7	13.4	8.73
CCC(CN1C(=N)NC(c2ccccc2)(c2ccccc2)C1=O)c1ccccc1 (centres undefined)	-0.75	-2.3	0.9
O=C(NCc1ccc(Cl)cc1)c1ccc(C(=O)NCC2CCCN2CC2CCCCC2)cc1 (centres undefined)	2.97	1.54	1.14
CC1C(c2cccc(Cl)c2)OCC(C)(C)N1C(=O)CCN1CCCCC1 (centres undefined)	-1.47	-0.69	-1.56
COc1ccc(CCn2c(=N)c(C(=O)NCc3cccnc3)cc3c(=O)n4cccc(C)c4nc32)cc1	5.3	4.73	0.26
CN(C)CCOc1cccc(NC(=O)Nc2ccc(-c3ccccc3)cc2)c1	2.67	1.78	1.53
O=S(=O)(Nc1ccc2nccc(N3CCNCC3)c2c1)c1ccc2c(Cl)cccc2c1	0.28	-0.67	-0.37
CC(CON1C(N)=NC(N)=NC1(C)C)c1ccc(Cl)cc1Cl (centres undefined)	23.2	37.1	24.2
CCCCCCP(=O)(COc1ccc(CCN(CC(O)COc2cccc3[nH]c(C(N)=O)cc23)CC(O)COc2cccc3[nH]c(C(N)=O)cc23)cc1)OCCCC (centres undefined)	8.37	8.1	6.45
CN(C)c1ccc(-c2cscc2C(=O)NC2CCCN(Cc3cccnc3)C2)cc1 (centres undefined)	-0.4	-0.27	-0.28
C=CCOC(=O)N1CCC(CNCc2cccc(-c3ccc(-c4nc5cccc(C)c5[nH]4)cc3)c2)C1 (centres undefined)	6.3	8.62	9.02
CCC[C@@H]([C@@H](CC1CCCCC1)C(=O)N[C@H](C(=O)Nc1nccs1)C(C)(C)SCCNC(=O)OCc1ccccn1)N(O)C=O	-3.15	-0.71	8.17
Cc1noc(C)c1-c1cccc(CNCc2ccc(-c3ccc(-c4nc5cc(C(F)(F)F)ccc5[nH]4)s3)cc2)c1	3.88	3.12	0.04
COc1cccc(CNC[C@@H](O)[C@H](Cc2ccccc2)NC(=O)c2cc(N3CCCC3=O)c3[nH]cc(C(C)C)c3c2)c1	1.26	2.02	2.36
COc1cccc(C(=O)NC(c2ccccc2OC)c2cc(Cl)c3cccnc3c2O)c1 (centres undefined)	-1.87	-2.45	0.13

From ChEMBL document CHEMBL3433997, “St. Jude Leishmania screening dataset” (2016)
